Results on 40 compounds are retold here after PubChem BioAssay (NCATS).

Results filed as inconclusive are left out. A call without a number means that no potency is given here. Calls of active or inactive are those of the source. The call rests on the fitted dose curve; in most records, active means well fitted cell-killing curve with a large enough effect; inconclusive means small, poorly fitted or top-dose-only effect; inactive means no such curve, though single readings can be large or run the other way.
Potency means the concentration at half of the fitted maximal effect.

The nature of this experiment: qHTS of pediatric cancer cell lines to identify multiple opportunities for drug repurposing: Primary screen for A673 cells (AID 1347092). Further: nearly all actives have a fitted effect of over 45% in size. The settings on record: A673 Ewing sarcoma viability, CellTiter-Glo ATP luminescence, 48 h; series mostly up to 46 µM. The source says:
Drug repurposing or repositioning has been offered as a strategy for drug development in oncology programs. This approach has special potential for childhood cancers and other rare or orphan diseases, where the expected return on new drug development has been a disincentive to pharmaceuticals. […] In this project we exploit the poly-pharmacology of drugs to discover new indications via phenotypic screening of a panel of 19 well-characterized cell lines derived from solid tumors seen in children and adolescents. The goal is to identify approved drugs with previously unrecognized anticancer properties that has the potential to reveal new mechanisms and biological processes involved in carcinogenesis or drug resistance. We employed a titration-based paradigm (quantitative high-throughput screening or qHTS), where all compounds were tested at multiple concentrations for their effect on cell viability. Concentration-response curves (CRCs) were derived directly from the primary screen, and both potency and efficacy values were used to identify compounds with robust bioactivity profiles. We screened the NIH Chemical Genomics Center (NCGC) Pharmaceutical Collection (NPC) and Mechanism Interrogation Plate (MIPE) small molecule collections of approved and investigational compounds against these cell lines; and measured metabolically active cells after 48 hours of compound treatment as a proxy for cell viability. […] Assay Submitter: Nathalia J. Martinez, National Center for Advancing Translational Sciences, National Institutes of Health, Rockville, MD, USA; email: natalia.martinez@nih.gov. Shen, M et al. Quantitative high-throughput phenotypic screening of pediatric cancer cell lines identifies multiple opportunities for drug repurposing. Oncotarget 2017 Dec 19;9(4):4758-4772. PMID 29435139.
The cells were obtained from University of North Carolina (UNC), Pediatric Preclinical Testing Program (PPT), and Coriell Institute (CI). qHTS cell viability assay: Cells were assayed in growth media at a density of 500-1,000 cells/well. Five microliters of cells were dispensed into 1,536-well, white, solid-bottom, TC-treated plates (Greiner Bio One) using a multidrop dispenser and incubated at 37 degrees C, 5% CO2, under a humidified atmosphere for 5 hours. Twenty-three nanoliters of compounds and controls (neutral control DMSO or positive control bortezomib at final concentration of 2.3 uM) were subsequently transferred by Kalypsys pintool. For primary screens, the MIPE collection was tested at 11-point dilutions (final concentrations range from 0.78 nM to 46 µM) and the NPC collection at 8-point dilutions (final concentrations range from 0.59 nM to 46 µM). Compounds tested in follow-up screens were assayed at 11-point dilutions. Cells were incubated for 48 hours, followed by addition of 3 uL of CellTiter-Glo (Promega). After a 15min incubation at room temperature, samples were analyzed for luminescence intensity using a ViewLux High-throughput CCD imager equipped with clear filters.
Consider `CC1CC(=O)NN=C1c1ccc(NCC(C)(C)NCC(O)COc2cc(Cl)ccc2C#N)cc1` (stereo not given), for which the Potency entry was “inactive”.

Turning to `CCCC(CCC)(C(=O)OCC)C(=O)OCC`, the Potency entry was “inactive”.

For the compound `CCN(CC)CCN`, the Potency entry is “inactive”.

As for `O=C1[C@@H]2[C@H]3CC[C@H](C3)[C@@H]2C(=O)N1CCCCN1CCN(c2ncccn2)CC1`, the Potency result was “inactive”.

Turning to `CC(=O)OCC[N+](C)(C)C`, the Potency result was “inactive”.

As for `CN1N=C(C(N)=O)CCC1=O`, the Potency entry was “inactive”.

Turning to `O=C(CCCCC(=O)Nc1c(I)cc(I)c(C(=O)O)c1I)Nc1c(I)cc(I)c(C(=O)O)c1I`, the Potency entry was “inactive”.

Take `Cc1onc(-c2ccccc2)c1C(=O)Cl`: the Potency entry is “inactive”.

Consider `C[N+](C)(CCOc1ccccc1)Cc1cccs1`, for which the Potency entry is “inactive”.

Take `COc1ccc2c(c1)CCCC2=O`: the Potency result is “inactive”.

With `CCCCCCCCCCCCCCCCCCNC(=O)OC1CCN(C(=O)OC[C@H](COC(=O)N(Cc2cccc[n+]2CC)C(=O)c2ccccc2OC)OC)CC1`, the Potency is 8.41 µM (active).

Regarding `O=C(O)c1ccccc1S`, the Potency result was “inactive”.

In the case of `Cc1cccc(C)c1NC(=O)c1ccc(N)cc1`, the Potency result was “inactive”.

In the case of `CCO[C@H](Cc1ccc(OCCc2ccc(OS(C)(=O)=O)cc2)cc1)C(=O)O`, the Potency entry was “inactive”.

As for `CC(=O)N(c1onc(C)c1C)S(=O)(=O)c1ccc(N)cc1`, the Potency entry is “inactive”.

As to `Nc1ccc(O)cc1`, the Potency result was “inactive”.

`CN(C(=O)C(Cl)Cl)c1ccc(OC(=O)c2ccco2)cc1`: the Potency entry is “inactive”.

Turning to `CNC(=O)c1c(I)c(NC(C)=O)c(I)c(C(=O)O)c1I`, the Potency result is “inactive”.

On to `CCCCCCCCCCCCCCCCCCN(C)C`, for which the Potency result was “inactive”.

Turning to `Oc1cccc2[nH]ccc12`, the Potency entry was “inactive”.

As for `CC(=O)[C@@]1(O)CC[C@H]2[C@@H]3C[C@H](C)C4=CC(=O)CC[C@]4(C)[C@H]3CC[C@@]21C`, the Potency entry is “inactive”.

For `CC(C)CCCC(C)NCCC(C)C` (stereo not given), the Potency result is “inactive”.

Take `CC(=O)Nc1ccn(C2COC(COC(=O)c3ccccc3)O2)c(=O)n1` (stereo not given): the Potency is 1.33 µM (active).

Consider `CCCCCN(CCCOC)C(=O)C(CCC(=O)O)NC(=O)c1ccc(Cl)c(Cl)c1` (stereo not given), for which the Potency result is “inactive”.

`CCOC(=O)c1ccc(NC(=O)CN2CCCCC2)cc1`: the Potency entry was “inactive”.

Regarding `COc1cc(C(=O)OC(COCCC(C)C)CN2CCOCC2)cc(OC)c1OC` (stereo not given), the Potency result was “inactive”.

On to `Fc1ccc(C(c2ccc(F)cc2)N2CCNCC2)cc1`, for which the Potency result was “inactive”.

Take `CC(C)Cc1ccc(C(C)C(=O)OCc2ccccn2)cc1` (stereo not given): the Potency result was “inactive”.

Turning to `O=C(c1ccco1)N1CCNCC1`, the Potency entry is “inactive”.

Take `CCCCN(CCCC)C(C(N)=O)c1ccc(OC)cc1` (stereo not given): the Potency result was “inactive”.

With `COC(=O)c1cc(Cl)ccc1NS(=O)(=O)C(F)(F)F`, the Potency result is “inactive”.

For the compound `CN(C)[C@@H]1C(=O)C(C(N)=O)=C(O)[C@@]2(O)C(=O)C3=C(O)c4c(O)cccc4C[C@H]3C[C@@H]12`, the Potency result is “inactive”.

In the case of `CCOC(=O)[C@H](CCc1ccccc1)N[C@@H](C)C(=O)N(CC(=O)O)C1Cc2ccccc2C1`, the Potency entry is “inactive”.

As to `CCCCOCCOC(=O)c1cccnc1`, the Potency result is “inactive”.

Take `Clc1ccc2c(c1)Nc1ccccc1S2`: the Potency result is “inactive”.

As to `CC(=O)Oc1ccc(C2(c3ccc(OC(C)=O)cc3)Oc3ccccc3NC2=O)cc1`, the Potency was 13.3 µM (active).

As to `CN1CC[C@H](c2c(O)cc(O)c3c(=O)cc(-c4ccccc4Cl)oc23)[C@H](O)C1`, the Potency was 0.106 µM (active).

In the case of `C[C@H](CN1CCCC1)C(=O)c1ccc(C(F)(F)F)cc1`, the Potency entry is “inactive”.

For the compound `Cc1cc(C(C)(C)C)c(O)c(C(C)(C)C)c1`, the Potency entry was “inactive”.

As for `CC(=O)c1ccc(O)c(C(N)=O)c1`, the Potency entry was “inactive”.
